Measured values: the supplement of paper PMC12669032

Legend:
Assay in all cases: growth AUC relative to DMSO control (median of replicates) (fraction); higher = more growth (less inhibition), active = hit call of the paper
Settings in all cases: 20 µM; 24 h;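 active = AUC reduced over 20% with Padj below 0.05 in at least 2 of 3 replicates; inactive = otherwise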
Akkermansia muciniphila = system: Akkermansia muciniphila
In short: (§1)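 Three biological replicates, each grown on a separate day, were combined as a median for every value. In each, a gut bacterial monoculture in mGAM started at OD600 0.05 and grew anaerobically at 37 °C with 20 µM compound (1% DMSO), with OD600 read hourly over 24 h. Area under the growth curve was normalised against the plate median of solvent-only wells, or against row and column medians on the industrial chemical plate, after the minimum OD was set to 0.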

Bacteroides caccae = system: Bacteroides caccae
In short: as §1

Bacteroides clarus = system: Bacteroides clarus
In short: as §1

Bacteroides dorei = system: Bacteroides dorei
In short: as §1

Bacteroides stercoris = system: Bacteroides stercoris
In short: as §1

[1] = system: Bacteroides thetaiotaomicron
In short: as §1

Bacteroides uniformis = system: Bacteroides uniformis
In short: as §1

[2] = system: Bifidobacterium longum subsp. longum
In short: as §1

Clostridium difficile = system: Clostridium difficile
In short: as §1

Collinsella aerofaciens = system: Collinsella aerofaciens
In short: as §1

Measured: growth AUC

CCCCCCCCCC[N+](C)(C)Cc1ccccc1.[Cl-]
inactive: Akkermansia muciniphila 0.987 | Bacteroides caccae 0.962 | Bacteroides clarus 0.987 | Bacteroides dorei 0.979 | Bacteroides stercoris 1.21 | [1] 0.996 | Bacteroides uniformis 0.896 | [2] 0.866 | Clostridium difficile 0.921 | Collinsella aerofaciens 0.848

NC(=O)c1c(Cl)cccc1Cl
inactive: Akkermansia muciniphila 0.966 | Bacteroides caccae 0.94 | Bacteroides clarus 1 | Bacteroides dorei 1.01 | Bacteroides stercoris 1.06 | [1] 0.998 | Bacteroides uniformis 0.978 | [2] 1 | Clostridium difficile 0.98 | Collinsella aerofaciens 0.974

CCc1cccc(C)c1N(COC(C)C)C(=O)CCl
inactive: Akkermansia muciniphila 1.07 | Bacteroides caccae 1 | Bacteroides clarus 1.01 | Bacteroides dorei 1.03 | Bacteroides stercoris 0.998 | [1] 0.993 | Bacteroides uniformis 1.04 | [2] 1.02 | Clostridium difficile 0.956 | Collinsella aerofaciens 1.03

[O-][n+]1nc(-n2ccnc2)nc2ccc(Cl)cc21
inactive: Akkermansia muciniphila 0.972 | Bacteroides caccae 1.07 | Bacteroides clarus 1 | Bacteroides dorei 1.05 | Bacteroides stercoris 0.911 | [1] 0.99 | Bacteroides uniformis 1.04 | [2] 0.974 | Clostridium difficile 0.957 | Collinsella aerofaciens 0.964

CCOC(=O)Cn1c(=O)sc2cccc(Cl)c21
inactive: Akkermansia muciniphila 0.779 | Bacteroides caccae 0.987 | Bacteroides clarus 0.979 | Bacteroides dorei 0.97 | Bacteroides stercoris 1 | [1] 0.999 | Bacteroides uniformis 0.957 | [2] 1.04 | Clostridium difficile 0.997 | Collinsella aerofaciens 0.936

C#CCOc1cc(-n2nc(C(C)(C)C)oc2=O)c(Cl)cc1Cl
inactive: Akkermansia muciniphila 1.14 | Bacteroides caccae 0.977 | Bacteroides clarus 0.986 | Bacteroides dorei 0.951 | Bacteroides stercoris 0.879 | [1] 0.932 | [2] 1.05 | Clostridium difficile 0.862 | Collinsella aerofaciens 0.917
active: Bacteroides uniformis 0.799

CCOC(=O)NCCOc1ccc(Oc2ccccc2)cc1
inactive: Akkermansia muciniphila 0.87 | Bacteroides caccae 0.934 | Bacteroides clarus 0.928 | Bacteroides dorei 0.854 | Bacteroides stercoris 0.968 | [1] 0.891 | Bacteroides uniformis 0.958 | [2] 0.914 | Clostridium difficile 0.98 | Collinsella aerofaciens 0.984

CCCCCCCCc1c(CC)nc2ncnn2c1N
inactive: Akkermansia muciniphila 1.05 | Bacteroides caccae 1.03 | Bacteroides clarus 0.991 | Bacteroides dorei 0.989 | Bacteroides stercoris 0.953 | [1] 0.97 | Bacteroides uniformis 0.973 | [2] 0.995 | Clostridium difficile 0.972 | Collinsella aerofaciens 0.926

CCNc1nc(Cl)nc(N(CC)CC)n1
inactive: Akkermansia muciniphila 1.06 | Bacteroides caccae 0.995 | Bacteroides clarus 1.01 | Bacteroides dorei 0.986 | Bacteroides stercoris 1.01 | [1] 0.977 | Bacteroides uniformis 0.951 | [2] 1.02 | Clostridium difficile 1.02 | Collinsella aerofaciens 1.03

COC(=O)c1cccc(C)c1S(=O)(=O)NC(=O)Nc1nc(OCC(F)(F)F)nc(N(C)C)n1
inactive: Akkermansia muciniphila 0.973 | Bacteroides caccae 0.963 | Bacteroides clarus 0.995 | Bacteroides dorei 1.01 | Bacteroides stercoris 1.01 | [1] 0.985 | Bacteroides uniformis 0.981 | [2] 0.992 | Clostridium difficile 0.987 | Collinsella aerofaciens 1.01

CC(C)C1C2CCC1c1c(NC(=O)c3cn(C)nc3C(F)F)cccc12 (stereo not given)
inactive: Akkermansia muciniphila 0.967 | Bacteroides caccae 0.88 | Bacteroides clarus 0.85 | Bacteroides dorei 0.965 | Bacteroides stercoris 0.902 | [1] 0.906 | Bacteroides uniformis 0.912 | [2] 0.912 | Clostridium difficile 0.962 | Collinsella aerofaciens 0.969

CCOC(=O)C(C)Oc1ccc(Oc2cnc3cc(Cl)ccc3n2)cc1 (stereo not given)
inactive: Akkermansia muciniphila 1.01 | Bacteroides caccae 0.978 | Bacteroides clarus 0.953 | Bacteroides dorei 0.942 | Bacteroides stercoris 1.01 | [1] 0.992 | Bacteroides uniformis 0.932 | [2] 1.06 | Clostridium difficile 1.03 | Collinsella aerofaciens 1.02

CC1=C(c2ccccc2)C(=O)N(C(C)(C)c2cc(Cl)cc(Cl)c2)CO1
inactive: Akkermansia muciniphila 1.11 | Bacteroides caccae 0.962 | Bacteroides clarus 0.925 | Bacteroides dorei 0.981 | Bacteroides stercoris 0.895 | [1] 0.93 | Bacteroides uniformis 0.917 | [2] 0.956 | Clostridium difficile 1.02 | Collinsella aerofaciens 0.965

C[S+](C)CCC(=O)O.[Cl-]
inactive: Akkermansia muciniphila 0.964 | Bacteroides caccae 1.03 | Bacteroides clarus 0.974 | Bacteroides dorei 1.04 | Bacteroides stercoris 0.974 | [1] 1 | Bacteroides uniformis 1.01 | [2] 1.01 | Clostridium difficile 1.01 | Collinsella aerofaciens 0.986

Cn1cc(C(=O)Nc2ccccc2-c2cc(F)c(F)c(F)c2)c(C(F)F)n1
inactive: Akkermansia muciniphila 0.832 | Bacteroides caccae 0.995 | Bacteroides clarus 0.937 | Bacteroides dorei 0.972 | Bacteroides stercoris 0.931 | [1] 0.93 | Bacteroides uniformis 0.984 | [2] 0.919 | Clostridium difficile 0.98 | Collinsella aerofaciens 0.987

Cc1cc(C)cc(O)c1
inactive: Akkermansia muciniphila 0.865 | Bacteroides caccae 1.04 | Bacteroides clarus 0.983 | Bacteroides dorei 1.01 | Bacteroides stercoris 1 | [1] 1.01 | Bacteroides uniformis 1 | [2] 0.906 | Clostridium difficile 1.03 | Collinsella aerofaciens 1.02

CC(C)(CO)C(O)(CCc1ccc(Cl)cc1)Cn1cncn1 (stereo not given)
inactive: Akkermansia muciniphila 1.01 | Bacteroides caccae 0.955 | Bacteroides clarus 0.998 | Bacteroides dorei 0.967 | Bacteroides stercoris 1.01 | [1] 0.969 | Bacteroides uniformis 0.994 | [2] 0.967 | Clostridium difficile 0.991 | Collinsella aerofaciens 0.991

CCOc1ccc(NC(=O)OC(C)C)cc1OCC
inactive: Akkermansia muciniphila 1.08 | Bacteroides caccae 0.95 | Bacteroides clarus 1.02 | Bacteroides dorei 0.928 | Bacteroides stercoris 1.2 | [1] 0.844 | Bacteroides uniformis 0.938 | [2] 1.05 | Clostridium difficile 0.971 | Collinsella aerofaciens 0.974

Cc1[nH]n(C)c(=O)c1C(=O)c1ccc(C(F)(F)F)cc1S(C)(=O)=O
inactive: Akkermansia muciniphila 0.91 | Bacteroides caccae 1.06 | Bacteroides clarus 0.997 | Bacteroides dorei 1.02 | Bacteroides stercoris 1.01 | [1] 0.978 | Bacteroides uniformis 1.01 | [2] 0.977 | Clostridium difficile 0.989 | Collinsella aerofaciens 1

C=CCc1ccc(OC)c(OC)c1
inactive: Akkermansia muciniphila 1.02 | Bacteroides caccae 1.04 | Bacteroides clarus 0.998 | Bacteroides dorei 1.06 | Bacteroides stercoris 1.01 | [1] 1.03 | Bacteroides uniformis 1.04 | [2] 1.11 | Clostridium difficile 0.984 | Collinsella aerofaciens 1.03

CCC/C(=N\OCC)C1=C(O)CC(C2CCCSC2)CC1=O (stereo not given)
inactive: Akkermansia muciniphila 1.22 | Bacteroides caccae 0.946 | Bacteroides clarus 1.01 | Bacteroides dorei 0.936 | Bacteroides stercoris 0.999 | [1] 1.04 | Bacteroides uniformis 0.974 | [2] 1.04 | Clostridium difficile 1.01 | Collinsella aerofaciens 0.993

S=C([S-])NCCNC(=S)[S-].[Mn+2]
inactive: Akkermansia muciniphila 0.999 | Bacteroides caccae 1.01 | Bacteroides clarus 1.13 | Bacteroides dorei 0.979 | Bacteroides stercoris 1.1 | [1] 1.03 | Bacteroides uniformis 0.991 | [2] 0.996 | Clostridium difficile 0.977 | Collinsella aerofaciens 1

O=c1cc(Cl)[nH]nc1-c1ccccc1
inactive: Akkermansia muciniphila 0.833 | Bacteroides caccae 1.01 | Bacteroides clarus 0.967 | Bacteroides dorei 1.05 | Bacteroides stercoris 0.777 | [1] 1.02 | Bacteroides uniformis 1.01 | [2] 0.954 | Clostridium difficile 1.07 | Collinsella aerofaciens 0.983

C[C@@]1(c2ccccc2)NC(=O)N(Nc2ccccc2)C1=O
inactive: Akkermansia muciniphila 0.931 | Bacteroides caccae 1.04 | Bacteroides clarus 0.973 | Bacteroides dorei 1 | Bacteroides stercoris 0.965 | [1] 0.992 | Bacteroides uniformis 1.01 | [2] 0.96 | Clostridium difficile 1 | Collinsella aerofaciens 1.02
